Screens: PubChem, several laboratories
Only some compounds are listed: those with a hit (about 6.6% of all), similar ones and a draw of the others.
BoNT-A LC inh2 – blocks Botulinum neurotoxin A light chain protease | multiplex microsphere protease substrate cleavage, flow cytometry | inhibition, % at 10 µM | AID 588499 | 360,000 tested, 0.17% active
Autofluor counter – compound fluorescence in toxin protease inhibitor counterscreen; compound autofluorescence counterscreen, microsphere flow cytometry; hits give high values; fluorescence intensity (test concentration not listed); 360,000 tested, 3.1% active; in the data active means fluorescence intensity above about 16000; inconclusive means no clear call, values can overlap the other calls
GDH-TPI counter – GDH-TPI coupled enzyme inhibition counter-screen. GDH-TPI coupled enzyme counterscreen, NADH absorbance. inhibition, % at 4.8 µM. 360,000 tested, 1.2% active; in the data active means inhibition above about 30%
BoNT-F LC inh – BoNT F light chain protease inhibition | Multiplex microsphere protease cleavage assay, flow cytometry | inhibition, % at 10 µM | 360,000 tested, 0.22% active | AID 588497; in the data active means inhibition above about 35%, passing the limit was not always enough; inconclusive means no clear call, values can overlap the other calls
Anthrax LF prot – anthrax lethal factor protease inhibition. P15917. multiplex microsphere protease cleavage assay, LF. inhibition, % at 10 µM. 360,000 tested, 0.12% active
Mtb FBA inh – inhibitors of M. tuberculosis fructose-bisphosphate aldolase. P9WQA3. purified M. tuberculosis FBA, fluorescence read-out. inhibition, % at 1 µM. 360,000 tested, 2.3% active; in the data active means inhibition above about 27%
Target sequence (P9WQA3 whole entry, looked up): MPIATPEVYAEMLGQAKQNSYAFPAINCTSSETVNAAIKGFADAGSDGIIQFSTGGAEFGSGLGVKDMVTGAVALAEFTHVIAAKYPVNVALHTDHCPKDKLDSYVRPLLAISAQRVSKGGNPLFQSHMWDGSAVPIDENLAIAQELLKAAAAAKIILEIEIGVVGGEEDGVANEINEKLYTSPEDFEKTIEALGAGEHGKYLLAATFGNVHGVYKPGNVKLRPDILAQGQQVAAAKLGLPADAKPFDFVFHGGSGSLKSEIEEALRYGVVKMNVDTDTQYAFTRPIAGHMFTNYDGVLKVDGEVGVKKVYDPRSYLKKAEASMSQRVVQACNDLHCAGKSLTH
Of the large screens only hits and unclear results are named; the others gave an inactive call. Unless noted, no stated cut-off is given here; in the data, active means inhibition above about 30%; inconclusive means no clear call, values can overlap the other calls; inactive means below that.

CCOc1ccc2[nH]c(C)cc(=O)c2c1	none
CN(C)CCNc1oc(COc2cccc(Cl)c2)nc1C#N	none
CC(=O)OCC(=O)c1c[nH]c2ccccc12	none
CC(C)CCNC(=O)c1c(N)n(Cc2ccc3c(c2)OCO3)c2nc3ccccc3nc12	none
CCCCCCCC(=O)NNC(=O)c1ccc([N+](=O)[O-])cc1	Autofluor counter 24645
O=C(OCC(=O)N1CCN(C(=O)c2ccco2)CC1)c1ccccc1NCCO	Mtb FBA inh 124
CCOC(=O)C1(CCCc2ccccc2)CCN(C(=O)c2cc(C)nn2CC)CC1	none
CCn1cc([N+](=O)[O-])c(C(=O)Nc2c(C)nn(Cc3c(F)c(F)c(F)c(F)c3F)c2C)n1	Autofluor counter 20974
Oc1ccc(O)c(-c2cnns2)c1	none
N#Cc1c(-c2ccco2)cc(-c2ccccn2)nc1N	Mtb FBA inh 194
O=C(Nc1nccs1)c1sc2cc(Cl)ccc2c1Cl	GDH-TPI counter 34
CCCCn1c(=O)c(C(=O)c2ccccc2)nc2ccccc21	Autofluor counter 21629
Cc1noc(/C=C/N(C)C)c1S(=O)(=O)N1CCCC(C(=O)NCc2cccs2)C1 (stereo unspecified)	GDH-TPI counter 37.8
Cc1nc(N2CCN(c3ccccc3)CC2)nc2c1C(=O)CC(C)C2 (stereo unspecified)	Autofluor counter 21996
CCN(CC)CCCNc1oc(-c2ccc(OC)c(OC)c2)nc1C#N	Mtb FBA inh 164
Cc1ccc(C2(C(F)(F)F)NC(=O)N3CCN=C3S2)cc1 (stereo unspecified)	BoNT-A LC inh2 inconclusive, Autofluor counter 21208
CC(OC(=O)CN(C)S(=O)(=O)c1ccc(Cl)cc1)C(=O)Nc1ncc(Cl)cc1Cl (stereo unspecified)	Autofluor counter 23244
Cc1c(C(=O)NC2CCCCC2)oc2ccc(F)cc12	none
COc1ccc(N2C(=O)CSC23C(=O)N2c4c(cccc43)C(C)=CC2(C)C)cc1 (stereo unspecified)	Autofluor counter 16577
CC(=O)Nc1cccc(NC(=O)Nc2ccc(C(C)=O)cc2)c1	none
CNc1cncc(-c2ccc(OCCCN(C)C)nc2)n1	Mtb FBA inh active
CCOC(=O)N1CCN(C(=O)CN(C2CCCCC2)S(=O)(=O)c2ccc(C)cc2)CC1	none
COc1ccc(CCNC(=O)c2c(N)no[n+]2[O-])cc1OC	none
Nn1c(SCC(=O)NC(=O)NCc2ccco2)nnc1-c1ccc(OC(F)F)cc1	none
Cc1ccc(NC(=O)COC(=O)C2CCN(c3ccc(C(F)(F)F)cn3)CC2)cc1	Autofluor counter inconclusive
CC(=O)N1C(=O)C(=C2C=C(C)OC(C)=C2)c2ccccc21	Autofluor counter 23162
Oc1c(Br)cc(/C=N/NC(=S)NCc2ccco2)cc1Br	GDH-TPI counter 33
COc1ccc(C(=O)c2cnc(/N=C/N(C)C)s2)cc1	GDH-TPI counter 33
Cc1ccc(CCNC(=O)C2CCC(=O)N2C(C)C)cc1 (stereo unspecified)	none
COC(=O)[C@H](Cc1ccccc1)NC(=O)N1CCCCCC1	none
CC(C)N1C(=O)CCC1C(=O)NC1CCCC1 (stereo unspecified)	Autofluor counter 20690
CCCCn1c(O)c(C(C)=NC(Cc2c[nH]c3ccccc23)C(=O)OC)c(=O)[nH]c1=O (stereo unspecified)	Autofluor counter 20728
O=C(O)c1cccc(-c2nc3ccccc3[nH]2)c1	Mtb FBA inh 112
O=C(c1ccc(Br)cc1)C1CCc2occc2C1=O (stereo unspecified)	Autofluor counter 22206
CN1CCN(NC(=O)c2cc(-c3ccccn3)nc3ccccc23)CC1	none
COc1ccccc1N(C)S(=O)(=O)c1ccc(C(=O)OCC(=O)NCc2ccco2)cc1	none
Cc1cccc(N(C)S(=O)(=O)c2ccc3c(c2)C(C)(C)C(=O)N3C)c1	none
COc1cccc(OC)c1C(=O)Nc1ccccc1Sc1ccccc1	none (no result: BoNT-A LC inh2, Autofluor counter, BoNT-F LC inh, Anthrax LF prot)
CCCn1c(=O)c(C(=O)c2ccccc2)nc2ccccc21	none
COCCn1c(=NC(=O)c2cc3ccccc3oc2=O)sc2cc(S(N)(=O)=O)ccc21	GDH-TPI counter 49
COc1ccc(NC(=S)NCCc2ccccc2OC)c(OC)c1	Autofluor counter 16398
CCc1ccc(C(=O)COC(=O)c2ccccc2OC)cc1	none
CCCS(=O)(=O)c1c(S(=O)(=O)CCC)c2cc(-c3ccncc3)ccn2c1C(=O)OC	Mtb FBA inh active
Cc1cccc(OCCCn2ccnc2)c1	BoNT-A LC inh2 inconclusive, Autofluor counter 21296
CCOC(=O)C1CCCN(C(=O)C(C)Oc2ccc(Cl)cc2Cl)C1 (stereo unspecified)	BoNT-A LC inh2 inconclusive, Autofluor counter 22441
COc1cc(C(=O)NN=Cc2ccc(N(C)C)cc2)cc(OC)c1OC	GDH-TPI counter 42
COC(=O)c1ccc(OCC(=O)NC2CCCCCCC2)cc1	none
CCOC(=O)c1cc2sc(C)cc2n1C(C)C(=O)OCC (stereo unspecified)	none
COc1cc2c(cc1OC)-c1cc(NC3CC3)nc(=O)n1CC2	GDH-TPI counter 37
CCOc1ccccc1NC(=O)Nc1cccc(C(C)=O)c1	Autofluor counter 23270
CCN(C(=O)COc1ccc(C)cc1OC)c1cccc2ccccc12	none
Cc1ccc(CC(=O)NCCc2ccc(S(N)(=O)=O)cc2)cc1	none
COc1ccc(N2CCN(C(=O)c3cc(=O)c4cc(C)ccc4o3)CC2)cc1	none
CCOC(=O)C1=C(COC(=O)C2CC(=O)N(c3ccccc3CC)C2)NC(=O)NC1C (stereo unspecified)	none
C[C@@H]1CN(S(=O)C(C)(C)C)[C@@H](CCO)/C1=C\CCO (stereo partly specified)	none
O=[N+]([O-])c1ccc(NCCCc2ccccc2)cc1	none
CCOc1ccccc1NS(=O)(=O)c1ccc2c(c1)n(C)c(=O)c(=O)n2C	none
Cc1cccc2sc(NC(=O)Cn3c(C)csc3=O)nc12	none
Cc1ccc(O)c(C(=O)c2coc(=N)c(C(=O)NC(C)C)c2)c1	BoNT-A LC inh2 inconclusive, Autofluor counter 20781
Cc1ccc([N+](=O)[O-])cc1NC(=S)NCCc1ccccc1	Autofluor counter inconclusive
C(=NNc1ccc2ccccc2n1)c1ccccn1	none (no result: GDH-TPI counter)
COc1cc(/C=N/NC(=O)c2nonc2C)ccc1O	none
CC(=O)Nc1ccc(N=Nc2ccccc2)cc1[N+](=O)[O-]	GDH-TPI counter 31.0
NS(=O)(=O)c1ccc(CCNc2ccn3nc(-c4ccc(OCCN5CCOCC5)cc4)cc3n2)cc1	none
CC(CC1CC(C)(C)OC1=O)C(=O)Nc1nncs1 (stereo unspecified)	BoNT-A LC inh2 inconclusive, Autofluor counter 20331
CC(=O)c1cccc(NC(=O)Nc2ccc(C(=O)N3CCCC3)cc2)c1	Autofluor counter 22040
Cc1cc(/C=C2/SC(=S)N(c3ccc([N+](=O)[O-])cc3)C2=O)c(C)n1-c1cccnc1	BoNT-A LC inh2 33
CC(C)=CC(=O)NCc1c(Cl)cccc1-n1cccc1	Autofluor counter 24294
Cn1c2ccccc2c2nnc(SCC(=O)NC3CCCC3)nc21	none
